MCF10A rereplic: induces DNA re-replication in MCF 10a normal breast cells; MCF 10A DNA re-replication, Hoechst nuclear intensity, 48 h; Potency, µM (titrated, usually from 46.1 µM), inactives show at the highest dose activity, positive = re-replication, hits mostly activators; actives 2.9% (n = 350,000); also: % of control where 0% means no effect; nearly all actives have a fitted effect of over 50% in size
RORg inh: inhibitors of mouse ROR gamma transcriptional activity | P51450 | Drosophila S2 Gal4-RORgamma UAS-luciferase reporter, 20 h | Potency, µM (highest dose often 53.6 µM), for inactives: top-dose activity change, negative = inhibition, most hits filed as inhibitors | actives 5.4% (n = 310,000) | AID 2551; also: % is scaled to controls: 0 for no effect and ±100 for the full control effect; nearly all actives have a fitted effect of over 60% in size
Target sequence (P51450 whole entry, looked up, the tested form may be a part): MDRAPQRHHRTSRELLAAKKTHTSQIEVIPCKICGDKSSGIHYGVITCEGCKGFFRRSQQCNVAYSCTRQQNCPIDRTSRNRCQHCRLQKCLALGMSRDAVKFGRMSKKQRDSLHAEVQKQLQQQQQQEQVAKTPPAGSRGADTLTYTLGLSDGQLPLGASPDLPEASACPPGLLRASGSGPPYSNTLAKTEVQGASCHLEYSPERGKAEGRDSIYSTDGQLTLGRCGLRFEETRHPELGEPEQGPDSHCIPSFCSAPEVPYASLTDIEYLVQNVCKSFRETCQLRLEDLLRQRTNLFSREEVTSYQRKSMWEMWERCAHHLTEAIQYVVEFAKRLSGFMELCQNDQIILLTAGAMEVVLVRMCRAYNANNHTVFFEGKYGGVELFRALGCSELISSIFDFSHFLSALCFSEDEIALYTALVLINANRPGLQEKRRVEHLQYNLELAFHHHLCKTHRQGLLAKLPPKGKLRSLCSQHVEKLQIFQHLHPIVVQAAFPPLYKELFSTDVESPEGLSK
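In this cell-based reporter format, copper sulfate (700 uM final) drives Gal4–ROR gamma fusion expression from a metallothionein promoter in Drosophila Schneider cells; compounds preincubated 1 hr, reporter read after 20 hr at ambient temperature.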
ELG1 repair inh: inhibitors of ELG1-dependent DNA repair in HEK293T cells; HEK293T ELG1-luciferase reporter, luminescence, 16 h; DNA damage induced by 5-fluorouridine; Potency, µM (top dose mostly 46.1 µM), inactives show at the highest dose activity change, negative = inhibition, actives largely listed as inhibitors; actives 2.3% (n = 330,000); also: % is scaled to controls: 0 for no effect and ±100 for the full control effect; nearly all actives have a fitted effect of over 55% in size
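5-Fluorouridine DNA damage + compound/DMSO, 2,000 cells/well, 16 h, 37 °C/5% CO2. ONE-Glo, 30 min RT, luminescence. Readout = decrease in reporter signal.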
SW480 rereplic: induces DNA re-replication in SW480 colon adenocarcinoma cells. SW480 DNA re-replication, Hoechst DNA content imaging, 48 h. Potency, µM (highest dose often 46.1 µM), for inactives: at the top dose re-replication activation, actives largely listed as activators. actives 1.8% (n = 340,000); also: % of control where 0% means no effect; nearly all actives have a fitted effect of over 55% in size
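SW480 cells exposed to compounds for 48 hr at 37 C, 5% CO2, then Hoechst-stained 40 min. Nuclear DNA content imaged by fluorescence scanning (405 nm excitation, 500-530 nm emission); re-replication scored as increased high-intensity nuclei.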
VP16 counter: Gal4-VP16 reporter inhibition counter-screen | Drosophila S2 Gal4-VP16 UAS-luciferase, luminescence, 20 h | actives 3.5% (n = 310,000) | Potency, µM (doses to about 53.6 µM), for inactives: at the highest dose activity, negative = inhibition, hits mostly inhibitors;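 also: Gal4-VP16 expression switched on by copper sulfate through the metallothionein promoter; % is scaled to controls: 0 for no effect and ±100 for the full control effect; nearly all actives have a fitted effect of over 50% in size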
* hit, by the source's call; [ ] = dose if it differs, or a comment. Shown are actives, neighbours in structure and some others; about 10% of the full set was active somewhere. Calls follow the shape of the dose curve; as a rule, active = well fitted curve in the direction sought with a large enough effect; inconclusive = small, poorly fitted or top-dose-only effect, or another doubt; inactive = no such curve, though single readings can be large; an effect the other way counts as inactive or inconclusive. Potency is read from the fitted curve at half-maximal effect.

What do the screens show for `C=CCNC(=O)Cc1ccc(S(=O)(=O)N2CCOCC2)s1`?
MCF10A rereplic: 2%; ELG1 repair inh: 8%; SW480 rereplic: 2%

Results for O=C(C[C@H]1C[C@H](C(=O)N2CCCCC2)[C@@]2(CCc3ccccc3)c3[nH]c4cc(-c5ccco5)ccc4c3CCN2C1=O)NCCN1CCOCC1 ?
MCF10A rereplic: 23µM*; ELG1 repair inh: -17%; SW480 rereplic: inconclusive

How did C[C@H]1CN(S(=O)C(C)(C)C)[C@H](CCO)/C1=C\CCO (some centres undefined) do in these assays?
MCF10A rereplic: 27%; SW480 rereplic: -5%

What do the screens show for `COc1cc(/C=N/Nc2ncc(C(F)(F)F)cc2Cl)cc(OC)c1O`?
MCF10A rereplic: -4%; RORg inh: 11µM*; ELG1 repair inh: 13µM*; SW480 rereplic: -3%; VP16 counter: 20µM*

Results for CC(=O)N1c2ccc(S(=O)(=O)N3CCCCC3)cc2CC1C(=O)Nc1ccc(F)cc1C (centres undefined) ?
MCF10A rereplic: -2%; RORg inh: -8%; ELG1 repair inh: -3%; SW480 rereplic: -2%; VP16 counter: 3%

How did CCOC(=O)c1c(C)oc2c(CN3CCN(C)CC3)c(Br)c(OC)c(O)c12 do in these assays?
MCF10A rereplic: 2%; RORg inh: inconclusive; ELG1 repair inh: 3%; SW480 rereplic: -2%; VP16 counter: 18µM*

What do the screens show for `O=C1c2ccccc2C(=O)C1c1ccc(Cl)cc1`?
MCF10A rereplic: 3%; RORg inh: 0%; ELG1 repair inh: inconclusive; SW480 rereplic: -2%; VP16 counter: 12%

Results for Cc1ccc(NC(=S)N(Cc2ccccc2)Cc2cccs2)c(C)c1 ?
MCF10A rereplic: -8%; RORg inh: 7.1µM*; ELG1 repair inh: 8%; SW480 rereplic: 12%; VP16 counter: inconclusive

How did COC(=O)C1=C(C)NC(C)=C(C(=O)OC)C1c1ccc(OC(=O)c2oc3ccccc3c2C)c(OC)c1 do in these assays?
MCF10A rereplic: 11%; RORg inh: 3%; ELG1 repair inh: -1%; SW480 rereplic: 0.52µM*; VP16 counter: 10%

Results for NS(=O)(=O)c1ccc(-c2c(-c3ccccc3)sc3ccccc23)cc1 ?
MCF10A rereplic: inconclusive; ELG1 repair inh: inconclusive; SW480 rereplic: -22%[9.22 µM]

Results for CC(=O)/C=C1/C(=O)Nc2ccccc21 ?
MCF10A rereplic: inconclusive; RORg inh: 3.5µM*; ELG1 repair inh: -2%; SW480 rereplic: -5%; VP16 counter: 7.1µM*

Results for FC(F)Sc1ccc(N=C2NN=C(c3ccc4c(c3)OCCO4)CS2)cc1 ?
MCF10A rereplic: inconclusive; RORg inh: -20%; ELG1 repair inh: inconclusive; SW480 rereplic: 12µM*; VP16 counter: 5%

How did CC(C)Cn1c(=O)c2ccccc2n2c(CCC(=O)NCC3CCCO3)nnc12 (centres undefined) do in these assays?
MCF10A rereplic: 4%; RORg inh: 2%; ELG1 repair inh: 6%; SW480 rereplic: 0%; VP16 counter: 2%

How did Fc1ccc(COc2ccccc2-c2ccnc3ncnn23)cc1 do in these assays?
MCF10A rereplic: inconclusive; RORg inh: -8%; ELG1 repair inh: 11%; SW480 rereplic: -52%; VP16 counter: 26%

What do the screens show for `CC(=O)Nc1cccc(NC(=O)Nc2ccc(C(C)=O)cc2)c1`?
MCF10A rereplic: 12%; RORg inh: -19%; ELG1 repair inh: inconclusive; SW480 rereplic: -5%; VP16 counter: 0%

Results for COCCOC(=O)c1c(C)nc(SCC(=O)Nc2cccc3ccccc23)c(C#N)c1-c1ccco1 ?
MCF10A rereplic: 13%; RORg inh: 3%; ELG1 repair inh: 13µM*; SW480 rereplic: 1%; VP16 counter: 0%

Results for CN(C)C(CNC(=O)CSc1nc2ccccc2c(=O)n1Cc1ccco1)c1ccccc1 (centres undefined) ?
MCF10A rereplic: 5%; ELG1 repair inh: 24%; SW480 rereplic: -3%

Results for N/C(=N\OC(=O)c1cccc2ccccc12)c1cccc([N+](=O)[O-])c1 ?
MCF10A rereplic: -3%; RORg inh: -15%; ELG1 repair inh: 7%; SW480 rereplic: -3%; VP16 counter: inconclusive

How did Cc1ccc(NC(=O)CN2C(=O)C(=O)N(C3CCCC3)C2=O)c(Cl)c1 do in these assays?
MCF10A rereplic: -2%; ELG1 repair inh: -4%; SW480 rereplic: 5%

How did CCc1nnc(NC(=O)c2ccc(Cl)nc2)s1 do in these assays?
MCF10A rereplic: -1%; RORg inh: inconclusive; ELG1 repair inh: inconclusive; SW480 rereplic: -7%; VP16 counter: -15%

Results for Brc1ccc(CSc2nnc3ccccn23)cc1 ?
MCF10A rereplic: -1%; RORg inh: -2%; ELG1 repair inh: inconclusive; SW480 rereplic: 21%; VP16 counter: 1%

How did COc1ccc2oc(=Nc3ccccc3)c(-c3nc4ccccc4[nH]3)cc2c1 do in these assays?
MCF10A rereplic: inconclusive; RORg inh: 10µM*; ELG1 repair inh: inconclusive; SW480 rereplic: -71%; VP16 counter: inconclusive

What do the screens show for `COc1ccc(N2CCN(c3ccc(NC(=O)NN)cc3)CC2)cc1`?
MCF10A rereplic: inconclusive; RORg inh: 1%[1.91 µM]; ELG1 repair inh: 2%; SW480 rereplic: -5%; VP16 counter: 0%

What do the screens show for `O=C(c1ccc(Cl)cc1)N1CCN(c2ccnc3cc(Cl)ccc23)CC1`?
MCF10A rereplic: 24%; RORg inh: inconclusive; ELG1 repair inh: inconclusive; SW480 rereplic: 1%; VP16 counter: 25µM*

How did O=C(CSc1ccccc1)Nc1ccc(S(=O)(=O)Nc2ncccn2)cc1 do in these assays?
MCF10A rereplic: 6%; RORg inh: 13µM*; ELG1 repair inh: inconclusive; SW480 rereplic: 1%; VP16 counter: 5%

What do the screens show for `CC(C)N(C(=O)N1CCN(c2ccnc3cc(Cl)ccc23)CC1)C(C)C`?
MCF10A rereplic: 16µM*; RORg inh: 19%; ELG1 repair inh: inconclusive; SW480 rereplic: 10%; VP16 counter: 0%

How did CCCCC(=O)Nc1cccc(NC(=O)c2cccc(Br)c2)c1 do in these assays?
MCF10A rereplic: -1%; RORg inh: -7%; ELG1 repair inh: 7.3µM*; SW480 rereplic: -4%; VP16 counter: -4%

Results for CCOC(=O)C1CCCN(C(=O)CN2C(=O)c3ccccc3S2(=O)=O)C1 (centres undefined) ?
MCF10A rereplic: -6%; ELG1 repair inh: -1%; SW480 rereplic: -16%

How did CCOC(=O)c1nn(-c2cccc(Cl)c2)c2nc(CC(C)C)c(C#N)c(=O)n12 do in these assays?
MCF10A rereplic: 23µM*; RORg inh: -1%; ELG1 repair inh: 15%; SW480 rereplic: -8%; VP16 counter: -10%

Results for CC1(C)Cc2c(c(N3CCCC3)nc3sc4c(N5CCN(CCO)CC5)ncnc4c23)CO1 ?
MCF10A rereplic: 1%; RORg inh: 17%; ELG1 repair inh: 8.2µM*; SW480 rereplic: inconclusive; VP16 counter: -11%
